Values joined by “and” are separate entries in the source; they are usually repeats but may differ in a detail not shown here. Equal values may be shown once. Results filed as inconclusive are left out. A structure can be active in one record and inactive in another. Active and inactive are the calls of the source.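 The calls were made as follows, unless noted: active = normalized viability below 100% at a tested concentration; inactive = the rest.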
How the values were obtained:
[1] = viability loss in pontine glioma line – cell-based, SU-DIPG-XIII, MIPE4.0, CellTiter-Glo, qHTS, dose response (AID 1347061; cut-off not given, nearly all actives have AC50 up to about 37 µM;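 also: cells exposed to compound for 48 hours before readout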); details: CellTiter-Glo ATP luminescence
[2] = viability loss in pontine glioma line – cell-based, JHH-DIPG-1, MIPE4.0, CellTiter-Glo, qHTS, dose response (AID 1347062; cut-off not given, nearly all actives have AC50 up to about 27 µM); details: JHH-DIPG-1 viability, CellTiter-Glo ATP luminescence
[3] = viability loss in pontine glioma line – cell-based, SU-DIPG-XXV, MIPE5.0, CellTiter-Glo, qHTS, dose response (AID 1347065; cut-off not given, nearly all actives have AC50 up to about 26 µM;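 also: cells exposed to compound for 48 hours before ATP readout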); details: CellTiter-Glo ATP luminescence
[4] = growth inhibition of DIPG cells – cell-based, MIPE5.0 library, qHTS (AID 1347068; cut-off not given, nearly all actives have IC50 up to about 30 µM); details: SU-DIPG-XXV viability
[5] = viability loss with induced miR-34 in A549 – imaging, A549 dox-inducible miR-34, nuclei and caspase counts, primary screen (AID 1347080;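 active = compounds whose cell count with miR-34 switched on is under 0.7 times the count with it off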); details: A549 miR-34 inducible, Hoechst nuclei count, 48 h
[6] = compounds altering HSF1 focus formation in cells – imaging, Selleck Cancer Library (AID 1347162; in the data active = plate-normalised HSF1 focus index below about 0.46); details: human cells, HSF1 nuclear foci imaging, at 10 µM; SSMD: measured here: HSF1 foci SSMD mean; cell count: measured here: cell number; plate-normalised HSF1 focus index: stronger effect = lower value
[7] = MELAS cybrid and Rieske KO viability enhancers – cell-based, MELAS cybrids, Rieske KO mouse fibroblasts, CellTiter-Glo, primary screen (AID 1508586;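 active = mean z-score across replicates of 1.96 or higher in either the MELAS or the Rieske mutant cell line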;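 also: z relative to plate mean and SD of compound and empty wells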); details: low glucose
[8] = drug combination growth inhibition, ovarian cancer – cell-based, oncology-focused library, rucaparib conditional, profiling panel (AID 1508598); details: patient-derived ovarian cancer cells, CellTiter-Glo viability, 144 h, stronger effect = lower value
[9] = viability loss in pontine glioma line – cell-based, SU-DIPG-XIII, MIPE5.0, CellTiter-Glo, qHTS, dose response (AID 1347064; cut-off not given, nearly all actives have AC50 up to about 23 µM); details: CellTiter-Glo ATP luminescence
[10] = growth inhibition of DIPG cells – cell-based, MIPE4.0 library, CellTiter-Glo luminescence, qHTS (AID 1347066; cut-off not given, nearly all actives have AC50 up to about 30 µM;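 also: cells exposed to compound for 48 hours before readout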); details: SU-DIPG-VI viability, CellTiter-Glo ATP luminescence
[11] = growth inhibition, single agent or in combination, cell-based, chromothripsis tumors, cisplatin or BGB combos (AID 1671449; in the data active = inhibition above about 80%;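 also: cells exposed for 96 hours; 0% = vehicle DMSO and 100% = killing by high DMSO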); details: LFS_MB_P medulloblastoma cells
[12] = growth inhibition, single agent and combos, cell-based, chromothripsis tumors, cisplatin or BGB combos (AID 1671450; in the data active = inhibition above about 80%;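 also: cells exposed to compound for four days; 0% = vehicle DMSO and 100% = cell killing by high DMSO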); details: HDN33 neuroblastoma cells, stronger effect = higher value
[13] = growth inhibition, single agents and combos, ICB984, cell-based, cisplatin or BGB combos, synergistic combos for chromothripsis tumors (AID 1671451; call rule not given here;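 also: cells exposed for 96 hours before readout; 0% = vehicle DMSO and 100% = killing by high DMSO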); details: ICB984 medulloblastoma cells, drug combinations, stronger effect = higher value
[14] = growth inhibition, single agents and combos, HTB85, cell-based, BGB or cisplatin IC20 combos, synergistic combos for chromothripsis tumors (AID 1671453; in the data active = inhibition above about 80%;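 also: cells exposed for 96 hours before readout; 0% = vehicle DMSO and 100% = high DMSO killing control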); details: HTB85 osteosarcoma cells, drug combinations, stronger effect = higher value
[15] = growth inhibition, MDA-MB-436, cell-based, BGB or cisplatin combos, synergistic combos for chromothripsis tumors (AID 1671458; call rule not given here;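 also: cells exposed for 96 hours; 0% = vehicle DMSO and 100% = killing by high DMSO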); details: MDA-MB-436 breast carcinoma growth inhibition, drug combinations, stronger effect = higher value
[16] = BT084 cell growth, single and combined drugs, ICGC_MB145, cisplatin and BGB IC40 combos (AID 1671461; in the data active = inhibition above about 80%;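 also: cells exposed to drugs for 96 hours; 0% = vehicle DMSO and 100% = high DMSO full killing control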); details: BT084 medulloblastoma cells, drug combinations, stronger effect = higher value
[17] = RCMB18 cell growth, single agent and combined, cisplatin and BGB IC40 combos (AID 1671462; in the data active = inhibition above about 80%;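 also: cells exposed to compound for four days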); details: RCMB18 medulloblastoma cells, stronger effect = higher value
[18] = CRL1545 cell growth, single agent and combined, cisplatin and BGB IC20 combos (AID 1671464; in the data active = inhibition above about 80%;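 also: cells exposed to compound for 96 hours before readout; 0% = vehicle DMSO and 100% = high DMSO killing control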); details: CRL1545 osteosarcoma cells, stronger effect = higher value
[19] = measured here: with BGB IC20 combination, at 0.5 µM
[20] = measured here: with cisplatin IC20 combination, at 0.5 µM

Structure (SMILES): Cc1cnc(-c2cnc(NCCNc3ccc(C#N)cn3)nc2-c2ccc(Cl)cc2Cl)[nH]1
- outcome [1]: inactive
- outcome [2]: inactive
- outcome [3]: inactive
- outcome [4]: inactive
- fold change ([5]; stronger effect = lower value, cell number ratio, induced over uninduced): 0.776 (inactive)
- fold change ([5]; measured here: relative caspase fold change +Dox/-Dox): 0.884
- cell count ([5]; measured here: total cells with miR-34 induction, stronger effect = lower value): 2900
- cell count ([5]; measured here: total cells without miR-34 induction): 3740
- SSMD [6]: -0.145
- cell count [6]: 7270
- plate-normalised HSF1 focus index [6]: 0.999 (inactive)
- z-score ([7]; MELAS cybrid survival, CellTiter-Glo 48 h, stronger effect = higher value): -0.0957 (inactive)
- z-score ([7]; Rieske KO mouse fibroblast survival, CellTiter-Glo 72 h): -0.0886
- viability ([8]; at 0.000305 µM, OCI-C5x cells, with rucaparib 10 µM, 100% = cells with rucaparib alone): 111% (inactive)
- viability ([8]; at 0.000305 µM, OCI-C5x cells, without rucaparib): 124% (inactive)
- viability ([8]; at 0.000305 µM, OCI-P5x cells, with rucaparib 20 µM, 100% = cells with rucaparib alone): 101% (inactive)
- viability ([8]; at 0.000305 µM, OCI-P5x cells, without rucaparib): 106% (inactive)
- viability ([8]; at 0.00122 µM, OCI-C5x cells, with rucaparib 10 µM, 100% = cells with rucaparib alone): 108% (inactive)
- viability ([8]; at 0.00122 µM, OCI-C5x cells, without rucaparib): 122% (inactive)
- viability ([8]; at 0.00122 µM, OCI-P5x cells, with rucaparib 20 µM, 100% = cells with rucaparib alone): 101% (inactive)
- viability ([8]; at 0.00122 µM, OCI-P5x cells, without rucaparib): 106% (inactive)
- viability ([8]; at 0.00488 µM, OCI-C5x cells, with rucaparib 10 µM, 100% = cells with rucaparib alone): 118% (inactive)
- viability ([8]; at 0.00488 µM, OCI-C5x cells, without rucaparib): 114% (inactive)
- viability ([8]; at 0.00488 µM, OCI-P5x cells, with rucaparib 20 µM, 100% = cells with rucaparib alone): 98% (active)
- viability ([8]; at 0.00488 µM, OCI-P5x cells, without rucaparib): 99% (active)
- viability ([8]; at 0.0195 µM, OCI-C5x cells, with rucaparib 10 µM, 100% = cells with rucaparib alone): 126% (inactive)
- viability ([8]; at 0.0195 µM, OCI-C5x cells, without rucaparib): 129% (inactive)
- viability ([8]; at 0.0195 µM, OCI-P5x cells, with rucaparib 20 µM, 100% = cells with rucaparib alone): 88.1% (active)
- viability ([8]; at 0.0195 µM, OCI-P5x cells, without rucaparib): 102% (inactive)
- viability ([8]; at 0.0781 µM, OCI-C5x cells, with rucaparib 10 µM, 100% = cells with rucaparib alone): 113% (inactive)
- viability ([8]; at 0.0781 µM, OCI-C5x cells, without rucaparib): 116% (inactive)
- viability ([8]; at 0.0781 µM, OCI-P5x cells, with rucaparib 20 µM, 100% = cells with rucaparib alone): 102% (inactive)
- viability ([8]; at 0.0781 µM, OCI-P5x cells, without rucaparib): 99.7% (active)
- viability ([8]; at 0.313 µM, OCI-C5x cells, with rucaparib 10 µM, 100% = cells with rucaparib alone): 127% (inactive)
- viability ([8]; at 0.313 µM, OCI-C5x cells, without rucaparib): 127% (inactive)
- viability ([8]; at 0.313 µM, OCI-P5x cells, with rucaparib 20 µM, 100% = cells with rucaparib alone): 93.1% (active)
- viability ([8]; at 0.313 µM, OCI-P5x cells, without rucaparib): 99.5% (active)
- viability ([8]; at 1.25 µM, OCI-C5x cells, with rucaparib 10 µM, 100% = cells with rucaparib alone): 121% (inactive)
- viability ([8]; at 1.25 µM, OCI-C5x cells, without rucaparib): 115% (inactive)
- viability ([8]; at 1.25 µM, OCI-P5x cells, with rucaparib 20 µM, 100% = cells with rucaparib alone): 93.8% (active)
- viability ([8]; at 1.25 µM, OCI-P5x cells, without rucaparib): 91.8% (active)
- viability ([8]; at 5 µM, OCI-C5x cells, with rucaparib 10 µM, 100% = cells with rucaparib alone): 80.9% (active)
- viability ([8]; at 5 µM, OCI-C5x cells, without rucaparib): 133% (inactive)
- viability ([8]; at 5 µM, OCI-P5x cells, with rucaparib 20 µM, 100% = cells with rucaparib alone): 58.5% (active)
- viability ([8]; at 5 µM, OCI-P5x cells, without rucaparib): 78% (active)

Structure (SMILES): Cc1cnc(CNC(=O)c2c(=O)c3ccc(N4CCCN(C)CC4)nc3n3c2sc2ccccc23)cn1
- outcome [1]: inactive
- outcome [2]: inactive
- outcome [9]: inactive
- outcome [3]: inactive
- outcome [10]: inactive
- outcome [4]: inactive
- inhibition ([11]; at 0.5 µM, stronger effect = higher value): -32.6% (inactive) and -19.8% (inactive)
- inhibition ([11]; measured here: combination with BGB IC20, at 0.005 µM): -4.81% and -24.5%
- inhibition ([11]; measured here: combination with BGB IC40, at 0.005 µM): -1.91% and -28.2%
- inhibition ([11]; measured here: combination with BGB IC40, at 0.05 µM): 0.537% and -10.1%
- inhibition ([11]; measured here: combination with cisplatin, at 0.5 µM, stronger effect = higher value): -27% and -20.6%
- inhibition ([11]; measured here: combination with cisplatin, at 5 µM, stronger effect = higher value): 126% and 65.2%
- inhibition ([12]; BGB combo, at 5 µM): 99.9% and 61.4%
- inhibition ([12]; at 0.5 µM): 53.7% (inactive) and 26.5% (inactive)
- inhibition ([12]; cisplatin combo, at 5 µM): 99.9% and 78%
- inhibition [12, 19]: 51.6% and 27.6%
- inhibition [12, 20]: 44.8% and 18.7%
- inhibition ([12]; single agent, at 5 µM): 99.9% and 80.2%
- inhibition ([13]; BGB IC20 combo, at 0.005 µM): 94.7% and -37.9%
- inhibition ([13]; BGB IC40 combo, at 0.005 µM): 92.8% and -33.4%
- inhibition ([13]; BGB IC40 combo, at 0.05 µM): 102%
- inhibition ([13]; at 0.5 µM): -35% (inactive) and -18.1% (inactive)
- inhibition ([13]; cisplatin combo, at 0.05 µM): 102%
- inhibition ([13]; cisplatin combo, at 0.5 µM): -48.5% and -27.9%
- inhibition ([13]; cisplatin combo, at 5 µM): -21.1% and -37.3%
- inhibition ([13]; measured here: 5 uM single agent, at 5 µM): -8.37% and -11.6%
- inhibition ([14]; at 0.5 µM): 6.45% (inactive) and -21.5% (inactive)
- inhibition ([14]; measured here: with BGB IC20, at 0.5 µM): 2.27% and -44.5%
- inhibition ([14]; measured here: with BGB IC20, at 5 µM): 100% and 39.1%
- inhibition ([14]; measured here: with cisplatin IC20, at 0.5 µM): -0.545% and -23%
- inhibition ([14]; measured here: with cisplatin IC20, at 5 µM): 99.9% and 26.3%
- inhibition ([14]; single agent, at 5 µM): 100% and 41.7%
- inhibition ([15]; at 0.5 µM): 29.4% (inactive) and 4.69% (inactive)
- inhibition ([15]; measured here: BGB combination, at 0.5 µM): 10.6% and -16.3%
- inhibition ([15]; measured here: BGB combination, at 5 µM): 103% and -17.9%
- inhibition ([15]; measured here: cisplatin combination, at 0.5 µM): 20.7% and -11.9%
- inhibition ([15]; measured here: cisplatin combination, at 5 µM): 102% and 14.1%
- inhibition ([16]; at 0.5 µM): -18.1% (inactive) and -56.2% (inactive)
- inhibition ([16]; cisplatin combination, at 0.5 µM): 18.1% and -29.3%
- inhibition ([16]; cisplatin combination, at 5 µM): 108% and 82.2%
- inhibition ([16]; measured here: BGB IC40 combination 0.05 uM, at 0.05 µM): 77.5% and -15.1%
- inhibition ([16]; single agent, at 5 µM): 106% and -74.4%
- inhibition ([17]; at 0.5 µM): 85.6% (active) and -19.4% (inactive)
- inhibition ([17]; cisplatin combo, at 5 µM): 101% and 100%
- inhibition ([17]; measured here: BGB IC40 combination, at 0.05 µM): -21.6% and -12.2%
- inhibition ([17]; measured here: combination with cisplatin, at 0.5 µM): 95.7% and -7.59%
- inhibition ([17]; single agent, at 5 µM): 101%
- inhibition ([18]; at 0.5 µM): 38.3% (inactive) and -17.2% (inactive)
- inhibition [18, 19]: 36.7% and -12.7%
- inhibition [18, 20]: 39% and -19.4%
- inhibition ([18]; single agent, at 0.05 µM): 2.42% and -7.19%
- inhibition ([18]; single agent, at 5 µM): 99.9%

Source: PubChem BioAssay
